Inconclusive results are not listed. Unmarked numbers belong to inactive results. Activity calls are given as the source filed them. Calls come from the whole dose curve.
Potency is the fitted concentration of half-maximal effect.

This experiment can be described thus: Cell Viability - BJ (AID 421).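 Note: cells exposed to compound for 40 hours at 37 °C before readout.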 As to conditions: BJ fibroblast viability, qHTS. An excerpt: NIH Chemical Genomics Center [NCGC]
NIH Molecular Libraries Screening Centers Network [MLSCN]
National Institutes of Environmental Health Sciences [NIEHS]
National Toxicology Program [NTP]
We have developed a 1536-well cell-based assay for quantitative high throughput screening (qHTS) against a number of cell lines to determine in vitro cytotoxicity of small molecules. This particular assay uses the BJ cell line from ATCC which is derived from normal human foreskin fibroblasts.
NCGC Assay Protocol Summary:
The CellTiter-Glo luminescent cell viability assay (Promega) is a homogeneous method to measure the number of viable cells in culture. The end point readout of this assay is based on quantitation of intracellular ATP, an indicator of metabolic activity, using the luciferase reaction. Luciferase catalyzes the oxidation of beetle Luciferin to oxyluciferin and light in the presence of ATP. The luminescent signal is proportional to amount of ATP present.
Using the CellTiter-Glo luminescent cell viability assay, the amount of cellular ATP was measured in the BJ cell line with complete culture medium following compound treatment for 40 hours. The assay was performed in opaque white Kalypsys 1536-well plates. In the screen, tamoxifen and doxorubicin were used as positive controls. Library compounds were measured for their ability to cause acute toxicity in the cell line, as reflected by a decrease in intracellular ATP levels, in a concentration-dependent manner. Data were normalized to the controls for basal activity (DMSO only) and 100% inhibition (100 uM tamoxifen). AC50 values were determined from concentration-response data modeled with the standard Hill equation.
qHTS protocol fo CellTiter Glo BJ cellular assay
[Step] [Parameter] [Value] [Description]
1. Reagent; 5 uL; 1500 BJ cells/well
2. Time; 5 hr; 37 °C incubation
4. Controls; 23 nL; Tamoxifen 0.34 uM to 100 uM & Doxorubicin 0.02 nM to 100 uM
5. Time; 40 hr; 37 °C incubation
6. Reagent; 5 uL; CellTiter Glo reagent
7. Time; 20 min; Room Temperature
8. Detection; Luminescence; Viewlux plate reader
Keywords: cell viability, cytotoxicity, BJ cell line, luminescence, NTPHTS, NTPHTS_NCGC, NIEHS, EPA, DSSTox, MLSMR, MLSCN, NIH Roadmap, qHTS, NCGC
(In general: Quantitative high-throughput screening tests each substance at several concentrations.)
On to `Clc1nc(Cl)nc(Cl)n1`, for which the Potency is greater than 92 µM.

`CCCCCCCC(=O)Cl`: the Potency is greater than 92 µM.

Consider `Clc1nc(Cl)nc(Nc2ccccc2Cl)n1`, for which the Potency is greater than 92 µM.

Take `COC(=O)NC(=S)Nc1ccccc1NC(=S)NC(=O)OC`: the Potency is greater than 92 µM.

As for `CCCSC(=O)Cl`, the Potency was greater than 92 µM.

As for `C=CC(=C)C`, the Potency was greater than 92 µM.

`c1nc[nH]n1`: the Potency is greater than 92 µM.

Regarding `C=CCc1ccc(OC)cc1`, the Potency is greater than 92 µM.

For the compound `ClC1=C(Cl)C2(Cl)C3C4C=CC(C4)C3C1(Cl)C2(Cl)Cl` (stereo not given), the Potency was greater than 92 µM.

Take `COC1=CC(=O)OC(CCc2ccccc2)C1` (stereo not given): the Potency was greater than 92 µM.

In the case of `CC(C)(C)OO`, the Potency was greater than 92 µM.

Regarding `BrCCBr`, the Potency is greater than 92 µM.

In the case of `CNC(=O)O/N=C/C(C)(C)SC`, the Potency is greater than 92 µM.

In the case of `O=C(Cl)C(Cl)(Cl)Cl`, the Potency is greater than 92 µM.

For the compound `C=CCOC(C)=O`, the Potency is greater than 92 µM.

As for `C1CCC2CCCCC2C1` (stereo not given), the Potency was greater than 92 µM.

Consider `Clc1cccc(C(Cl)(Cl)Cl)n1`, for which the Potency is greater than 92 µM.

As to `Brc1ccccc1`, the Potency was greater than 92 µM.

For the compound `O=[N+]([O-])c1cccc2ccccc12`, the Potency was greater than 92 µM.

As for `c1ccc(OP(Oc2ccccc2)Oc2ccccc2)cc1`, the Potency was greater than 92 µM.

In the case of `Nc1ccccc1Cl`, the Potency is greater than 92 µM.

As for `O=C(O)COc1ccc(Cl)cc1Cl`, the Potency is greater than 92 µM.

With `c1ccc2c(c1)CCCC2`, the Potency was greater than 92 µM.

Regarding `COP(=S)(OC)Oc1ccc([N+](=O)[O-])cc1`, the Potency was greater than 92 µM.

In the case of `C=CC(N)=O`, the Potency is greater than 92 µM.

As for `COc1ccc(C=O)cc1OC`, the Potency was greater than 92 µM.

As to `O=S1OCC2C(CO1)C1(Cl)C(Cl)=C(Cl)C2(Cl)C1(Cl)Cl` (stereo not given), the Potency is greater than 92 µM.

Turning to `C=C(Cl)Cl`, the Potency was greater than 92 µM.

For the compound `CCCCOC(=O)c1ccccc1C(=O)OCCCC`, the Potency is greater than 92 µM.

As to `Clc1ccc2ccccc2c1`, the Potency is greater than 92 µM.

As to `Brc1ccc(Oc2cc(Br)c(Br)cc2Br)c(Br)c1`, the Potency was greater than 92 µM.

Take `O=[N+]([O-])c1ccc(Cl)c(Cl)c1`: the Potency was greater than 92 µM.

For the compound `C[N+](C)(C)Cc1ccccc1`, the Potency is greater than 92 µM.

For the compound `O=C1C(Cl)=C(Cl)C(=O)C(Cl)=C1Cl`, the Potency was 50.5 µM (active).

As for `CC(C)(C)OOC(C)(C)C`, the Potency is greater than 92 µM.

Turning to `OCC(Br)CBr` (stereo not given), the Potency was greater than 92 µM.

On to `CC(C)(OO)c1ccccc1`, for which the Potency was greater than 92 µM.

Turning to `C=C(C)C#N`, the Potency is greater than 92 µM.

With `CCCOC(=O)c1ccccc1C(=O)OCCC`, the Potency was greater than 92 µM.

As to `ClC(Cl)=C(c1ccc(Cl)cc1)c1ccc(Cl)cc1`, the Potency is greater than 92 µM.

(Values after PubChem BioAssay (NCATS).)
